Laboratory results as given in PubChem BioAssay (NCATS).
Several values for one entry are separate records, joined by “and”; a condition that tells them apart may be missing. Equal entries are not always repeated. Inconclusive results are not listed. Activity calls are given as the source filed them. Unless noted, calls follow the shape of the dose curve; as a rule, active = well fitted curve in the direction sought with a large enough effect; inconclusive = small, poorly fitted or top-dose-only effect, or another doubt; inactive = no such curve, though single readings can be large; an effect the other way counts as inactive or inconclusive.

How the values were obtained:
[1] = qHTS Assay for Identifying Gametocytocidal Compounds (AID 743244); also: potency is read from the fitted curve at half-maximal effect;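 as to max response: % is scaled to controls: 0 for no effect and ±100 for the full control effect; actives lower the fluorescent signal which means gametocytes are killed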; conditions: P. falciparum 3D7 stage III-V gametocytes, alamarBlue, 72 h; max response: stronger effect = lower value
Method in brief: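 P. falciparum 3D7 stage III–V gametocytes (20,000 cells/well) were exposed to compounds for 72 h at 37 °C, 5% CO2. AlamarBlue was then added for 24 h; decreased resorufin fluorescence (Ex 525/Em 598 nm) indicated loss of viability.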

[2] = qHTS profiling of the MIPE4 collection as inhibitors of Plasmodium falciparum (3D7) proliferation (AID 743344; call rule not given here;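 also: scaled between DMSO vehicle wells and 0.29 µM artemisinin as full inhibition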); conditions: P. falciparum 3D7 in erythrocytes, SYBR Green DNA fluorescence, 72 h; at 28.5 µM (top of the series)
Method in brief: (§1)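 Parasite DNA was quantified by SYBR Green I fluorescence (ex 485, em 535 nm) after overnight lysis in saponin/Triton buffer at room temperature. Cultures at 0.3% parasitemia and 2.5% hematocrit were first exposed to compound for 72 h at 37 C; signals were normalised to artemisinin (0.29 uM) and vehicle wells.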

[3] = qHTS profiling of the MIPE4 collection as inhibitors of Plasmodium falciparum (DD2) proliferation (AID 743345; call rule not given here); conditions: P. falciparum Dd2 in erythrocytes, SYBR Green DNA, 72 h; at 28.5 µM (top of the series)
Method in brief: as §1

[4] = qHTS profiling of the MIPE4 collection as inhibitors of Plasmodium falciparum (DD2) proliferation (Rep 2) (AID 743346; call rule not given here); conditions: P. falciparum Dd2 in erythrocytes, SYBR Green DNA, 72 h; at 28.5 µM (top of the series)
Method in brief: as §1

[5] = qHTS profiling of the MIPE4 collection as inhibitors of Plasmodium falciparum (HB3) proliferation (AID 743347; call rule not given here;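 also: plate controls were DMSO vehicle wells for no effect and artemisinin wells for full effect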); conditions: P. falciparum HB3 in erythrocytes, SYBR Green DNA, 72 h; at 28.5 µM (top of the series)
Method in brief: as §1

[6] = qHTS assay for small molecule activators of the nuclear factor-kappa B (NF-kB) signaling pathway (AID 651749; active = well fitted activation curve with a large enough effect in the signal ratio; the % refers to the signal ratio; also: % of control where 0% means no effect); conditions: NF-kB-bla ME-180 cells, beta-lactamase FRET ratio, 16 h; stronger effect = higher value
Method in brief: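 Beta-lactamase reporter expression, controlled by NF-kB response elements in ME-180 cells, was quantified fluorometrically via FRET disruption; cells at 2,000/well had been incubated with 23 nL test compound for 16 hr.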

[7] = target: Cytochrome P450 2C9 (Homo sapiens) (UniProt P11712); test: qHTS Assay for Inhibitors and Substrates of Cytochrome P450 2C9 (AID 883); conditions: recombinant CYP2C9, luciferin-H luminescence, 60 min; series mostly up to 57.1 µM; also: potency is read from the fitted curve at half-maximal effect; nearly all actives have a fitted effect of over 60% in size
Cytochrome P450 2C9 (Homo sapiens), sequence (P11712 whole entry, looked up): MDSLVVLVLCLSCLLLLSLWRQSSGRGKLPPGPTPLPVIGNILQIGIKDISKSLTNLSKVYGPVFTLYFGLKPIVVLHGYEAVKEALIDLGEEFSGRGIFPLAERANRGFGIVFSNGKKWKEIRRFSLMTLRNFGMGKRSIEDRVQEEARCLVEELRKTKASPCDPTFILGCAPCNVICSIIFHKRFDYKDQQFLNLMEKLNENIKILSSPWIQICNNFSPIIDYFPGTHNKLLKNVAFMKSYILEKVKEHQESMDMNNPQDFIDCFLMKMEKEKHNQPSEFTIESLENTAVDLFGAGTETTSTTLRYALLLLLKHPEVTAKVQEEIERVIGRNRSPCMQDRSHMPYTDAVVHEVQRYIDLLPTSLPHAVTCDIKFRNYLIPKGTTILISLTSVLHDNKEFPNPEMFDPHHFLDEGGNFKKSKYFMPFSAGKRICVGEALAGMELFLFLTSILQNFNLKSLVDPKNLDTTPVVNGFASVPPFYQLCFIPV
Method in brief: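 Human CYP2C9 (10nM) hydroxylated Luciferin-H (100uM, at its KM) to luciferin in 25mM KPO4. Compound was preincubated 10 min at 37C, then NADPH regeneration started a 60 min reaction at 37C. Luminescence was read after detection reagent, normalized to 57uM sulphaphenazole.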

[8] = target: Cytochrome P450 2D6 (Homo sapiens) (UniProt P10635); test: qHTS Assay for Inhibitors and Substrates of Cytochrome P450 2D6 (AID 891); conditions: recombinant CYP2D6, luciferin-ME EGE luminescence; series mostly up to 57.1 µM; also: nearly all actives have a fitted effect of over 60% in size; also: potency is read from the fitted curve at half-maximal effect
Cytochrome P450 2D6 (Homo sapiens), sequence (P10635 whole entry, looked up): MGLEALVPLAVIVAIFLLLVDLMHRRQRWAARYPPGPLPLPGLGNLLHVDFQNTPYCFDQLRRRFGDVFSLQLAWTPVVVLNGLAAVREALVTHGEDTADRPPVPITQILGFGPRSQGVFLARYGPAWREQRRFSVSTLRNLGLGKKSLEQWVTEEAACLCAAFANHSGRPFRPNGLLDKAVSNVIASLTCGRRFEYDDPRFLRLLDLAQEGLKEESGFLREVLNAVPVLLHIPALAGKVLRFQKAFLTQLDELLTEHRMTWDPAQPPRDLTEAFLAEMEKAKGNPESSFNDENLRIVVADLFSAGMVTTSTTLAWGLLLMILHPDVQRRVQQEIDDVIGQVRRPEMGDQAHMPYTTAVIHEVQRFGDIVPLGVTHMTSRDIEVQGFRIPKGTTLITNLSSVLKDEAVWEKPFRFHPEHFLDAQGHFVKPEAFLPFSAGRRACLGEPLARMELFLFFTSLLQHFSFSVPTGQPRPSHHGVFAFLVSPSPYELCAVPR
Method in brief: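 Luminescent read-out of luciferin formed by 5 nM human CYP2D6 demethylating 30 uM Luciferin-ME EGE (Km level) over 60 min at room temperature after NADPH regeneration addition. Data normalized to full inhibition by 1.43 uM quinidine.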

[9] = target: DNA dC->dU-editing enzyme APOBEC-3G (Homo sapiens) (UniProt Q9HC16); test: qHTS for inhibitors of Vif-A3G interactions: Validation (AID 588379); conditions: Vif-A3G protein interaction assay; series mostly up to 46.1 µM; also: 0% is about no effect
DNA dC->dU-editing enzyme APOBEC-3G (Homo sapiens), sequence (Q9HC16 whole entry, looked up): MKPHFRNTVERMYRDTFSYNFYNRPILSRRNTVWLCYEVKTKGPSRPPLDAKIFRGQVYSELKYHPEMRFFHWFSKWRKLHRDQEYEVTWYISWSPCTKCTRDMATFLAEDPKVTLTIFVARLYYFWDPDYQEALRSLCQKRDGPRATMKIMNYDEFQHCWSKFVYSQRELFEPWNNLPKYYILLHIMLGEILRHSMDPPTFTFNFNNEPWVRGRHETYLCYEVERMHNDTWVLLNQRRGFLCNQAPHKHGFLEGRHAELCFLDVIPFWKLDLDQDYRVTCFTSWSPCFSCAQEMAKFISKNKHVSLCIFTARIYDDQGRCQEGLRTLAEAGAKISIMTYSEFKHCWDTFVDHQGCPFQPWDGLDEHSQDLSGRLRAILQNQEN
Method in brief: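 Yellow fluorescence (Ex 488, Em 500-530) of Vif-coexpressing HeLa A3G-eYFP cells, scanned by Acumen cytometer, reports blocked A3G degradation. Cells plated at 700/well overnight at 37 deg C before compound addition, then a further overnight compound incubation at 37 deg C.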

[10] = target: Cytochrome P450 2C19 (Homo sapiens) (UniProt P33261); test: qHTS Assay for Inhibitors and Substrates of Cytochrome P450 2C19 (AID 899); conditions: recombinant CYP2C19, luciferin-H EGE luminescence; series mostly up to 57.1 µM; also: potency is read from the fitted curve at half-maximal effect; nearly all actives have a fitted effect of over 60% in size
Cytochrome P450 2C19 (Homo sapiens), sequence (P33261 whole entry, looked up): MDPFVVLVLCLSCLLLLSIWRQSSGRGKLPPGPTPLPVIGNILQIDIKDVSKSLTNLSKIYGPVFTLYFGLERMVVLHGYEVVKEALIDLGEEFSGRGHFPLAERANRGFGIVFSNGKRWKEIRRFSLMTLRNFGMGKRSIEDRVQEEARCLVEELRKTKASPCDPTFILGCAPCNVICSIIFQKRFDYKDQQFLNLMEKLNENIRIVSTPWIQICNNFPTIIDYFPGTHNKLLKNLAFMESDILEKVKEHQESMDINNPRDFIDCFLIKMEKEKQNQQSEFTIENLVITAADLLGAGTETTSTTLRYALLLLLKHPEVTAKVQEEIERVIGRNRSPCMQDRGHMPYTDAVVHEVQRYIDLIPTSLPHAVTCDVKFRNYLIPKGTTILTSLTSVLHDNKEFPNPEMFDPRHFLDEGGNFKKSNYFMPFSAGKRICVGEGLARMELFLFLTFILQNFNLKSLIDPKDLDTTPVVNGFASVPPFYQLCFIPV
Method in brief: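 Human CYP2C19 (5nM) with Luciferin-H EGE at 10uM (its KM) in 50mM KPO4 was preincubated with compound for 10 min at 37C. NADPH regeneration started a 60 min 37C reaction. Luciferin was read by luminescence, normalized to 57uM ketoconazole.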

## N[C@@H](C(=O)N[C@@H]1C(=O)N2C(C(=O)O)=C(Cl)CC[C@H]12)c1ccccc1
[1]
  max response: 3.49% (inactive)

## Nc1cccc(-c2csc(NC(=O)CCCCCCC(=O)NO)n2)c1
[2]
  parasite growth, % of DMSO control: 5.04%
[3]
  parasite growth remaining, % of DMSO control (lower = more inhibition): 7.08%
[4]
  parasite growth, % of control (lower = inhibition): 11.6%
[5]
  growth, % of control: 8.11%

## N=C(N)c1ccc(OCCCOc2ccc(C(=N)N)cc2Br)c(Br)c1
[1]
  Potency: 7080 nM (active)

## CC1(C)S[C@@H]2[C@H](NC(=O)COc3ccccc3)C(=O)N2[C@H]1C(=O)O
[6]
  activation: -1.54% (inactive)

## O=c1cc(-c2cccc(O)c2)oc2c(O)c(O)ccc12
[7]
  Potency: 1580 nM (active)
[8]
  Potency: inactive
[9]
  outcome: inactive

## COc1c2ccoc2cc2oc(=O)ccc12
[9]
  outcome: inactive

## CN1CC[C@H](CN2c3ccccc3Sc3ccccc32)C1
[8]
  Potency: 126 nM (active)
[1]
  Potency: 18700 nM (active)

## COc1ccc2[nH]cc(CCNc3nc(-c4ccccc4OC)nc4ccccc34)c2c1
[10]
  Potency: 5010 nM (active)

## CC(C)=CCCC(C)CCO (stereo unspecified)
[9]
  outcome: inactive

## COCC(=O)O
[6]
  activation: 0.0746% (inactive) and -0.444% (inactive)

## c1ccc2c(c1)c1cccc3ccc4cccc2c4c31
[6]
  activation: 2.08% (inactive) and 3.95% (inactive)

## COc1ccc2[nH]cc(CCNc3ncncc3-c3ccccc3C(F)(F)F)c2c1
[8]
  Potency: 2000 nM (active)
[10]
  Potency: 251 nM (active)

## COCCn1c(=O)c(-c2cccs2)nc2cnc(N3CCNCC3)nc21
[7]
  Potency: 2000 nM (active)

## C/C=C\c1ccc(OC)cc1
[6]
  activation: -0.604% (inactive)
